This passage reports Potency results from PubChem BioAssay (NCATS).

Common to all, as to assay: qHTS profiling for inhibitors of Plasmodium falciparum proliferation (AID 504749); note: nearly all actives have a fitted effect of over 60% in size
Holding throughout (details): P. falciparum in erythrocytes, SYBR Green DNA, 72 h; series mostly up to 28.7 µM
A general note: In qHTS, concentration-response curves come from the screen itself.

The test system of one experiment is CP194. The method, boiled down: (§1)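 Fluorescence of SYBR Green-bound parasite DNA, read at 485/535 nm, served as the growth measure. Infected erythrocytes were cultured with compound 72 h; artemisinin (0.29 uM) and DMSO wells defined the normalization range.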
The next experiment has as its system CP201. The method, boiled down: as §1
A further experiment has as its system CP203. The method, boiled down:
as §1

Another experiment has as its system CP211. The essentials: as §1
For a further experiment, the system named is CP215. The method, boiled down:
as §1

The next experiment relates to CP217. The essentials: as §1
A further experiment relates to CP237. The essentials:
as §1

A further experiment concerns CP238. The essentials: as §1
In the next experiment the test system is CP247. The essentials:
as §1

The next experiment relates to CP250. The essentials: as §1
The next experiment relates to CP252. The method, boiled down:
as §1

In the next experiment the test system is CP256. The essentials: as §1
The next experiment deals with CP260. The method, boiled down: as §1
A further experiment relates to CP262. The essentials: as §1
The subject of a further experiment is CP265. The method, boiled down:
as §1

Another experiment deals with CP266. The essentials:
as §1

The test system of the next experiment is CP268. The essentials:
as §1

In a further experiment the test system is CP269. The method, boiled down:
as §1

The subject of a further experiment is CP286. The method, boiled down:
as §1

For a further experiment, the system named is CP291. The essentials: as §1

Records with an inconclusive call do not appear. The source made the active and inactive calls. Calls come from the whole dose curve; as a rule, active = well fitted inhibition curve with a large enough effect; inconclusive = small, poorly fitted or top-dose-only effect; inactive = flat fitted curve, though single readings scatter.
Potency is the fitted concentration of half-maximal effect.

Consider `NC(=S)NS(=O)(=O)c1ccc(N)cc1`, for which the Potency entry in the experiment on CP194, in the experiment with CP201, in the experiment with CP203, with CP211, in the experiment on CP215 and in the experiment on CP217 was “inactive” throughout. In addition, the Potency entry with CP237, in the experiment with CP238, in the experiment on CP247, in the experiment on CP250, in the experiment with CP252 and in the experiment on CP256 was “inactive” each time. Further, the Potency entry in the experiment with CP260, with CP262, in the experiment with CP265, in the experiment on CP266, with CP268 and in the experiment on CP269 was “inactive” each time. For the same compound, the Potency result in the experiment on CP286 and in the experiment on CP291 was “inactive” throughout.
For the compound `O=C1c2ccccc2CN2C(=O)c3ccccc3CN12`, the Potency result with CP194, in the experiment on CP201, with CP203, with CP211, with CP215 and in the experiment on CP217 was “inactive” throughout. In addition, the Potency entry with CP237, with CP238, in the experiment on CP247, with CP250, in the experiment with CP252 and with CP256 was “inactive” throughout. The Potency result in the experiment with CP260, in the experiment with CP262, with CP265, in the experiment with CP266, in the experiment with CP268 and with CP269 was “inactive” throughout. Further, the Potency result with CP286 and in the experiment on CP291 was “inactive” each time.
For the compound `O=C(O)/C=C/C(=O)Nc1ccc(S(=O)(=O)Nc2nccs2)cc1`, the Potency entry with CP194, in the experiment on CP201, in the experiment on CP203, with CP211, with CP215 and in the experiment with CP217 was “inactive” each time. Also, the Potency result with CP237, with CP238, in the experiment on CP247, with CP250, with CP252 and with CP256 was “inactive” in each case. In addition, the Potency result with CP260, with CP262, in the experiment on CP265, with CP266, in the experiment on CP268 and with CP269 was “inactive” each time. The Potency result with CP286 and in the experiment on CP291 was “inactive” throughout.
With `ClC(Cl)Cl`, the Potency entry in the experiment on CP194, in the experiment on CP201, in the experiment on CP203, in the experiment on CP211, with CP215 and in the experiment with CP217 was “inactive” throughout. For the same compound, the Potency result in the experiment on CP237, in the experiment with CP238, in the experiment with CP247, in the experiment on CP250, in the experiment with CP252 and in the experiment on CP256 was “inactive” in each case. Moreover, the Potency result in the experiment with CP260, in the experiment with CP262, with CP265, in the experiment with CP266, in the experiment with CP268 and in the experiment on CP269 was “inactive” throughout. Further, the Potency result with CP286 and in the experiment with CP291 was “inactive” throughout.
As for `C[C@]12CC[C@@H]3c4ccc(OC(=O)c5ccccc5)cc4CC[C@H]3[C@@H]1CC[C@@H]2O`, the Potency entry with CP194, in the experiment with CP201, in the experiment on CP203, in the experiment with CP211, with CP215 and in the experiment on CP217 was “inactive” each time. For the same compound, the Potency entry with CP238, in the experiment on CP247, with CP250, with CP252, in the experiment with CP256 and in the experiment on CP262 was “inactive” throughout. Also, the Potency result in the experiment with CP265, in the experiment on CP266, in the experiment on CP268, in the experiment with CP269 and in the experiment with CP291 was “inactive” each time. Besides, the Potency with CP237 is 4.47 µM (active); in the experiment on CP260, 5.01 µM (active); with CP286 it was 12.6 µM (active).
In the case of `CCC(Cc1c(I)cc(I)c(O)c1I)C(=O)O` (stereo not given), the Potency entry with CP194, in the experiment on CP201, in the experiment with CP203, in the experiment with CP211, with CP215 and in the experiment on CP217 was “inactive” each time. Also, the Potency entry in the experiment with CP237, in the experiment on CP238, in the experiment on CP247, in the experiment on CP250, with CP252 and in the experiment with CP256 was “inactive” throughout. The Potency result in the experiment with CP260, with CP262, in the experiment on CP265, in the experiment with CP266, in the experiment with CP268 and in the experiment on CP269 was “inactive” each time. Further, the Potency entry in the experiment with CP286 and in the experiment on CP291 was “inactive” each time.
As to `CC(CCc1ccc(O)cc1)NCC(O)c1ccc(O)cc1` (stereo not given), the Potency entry with CP194, in the experiment on CP201, with CP203, with CP211, in the experiment on CP215 and in the experiment on CP217 was “inactive” in each case. For the same compound, the Potency entry in the experiment with CP237, in the experiment with CP238, in the experiment on CP247, in the experiment with CP250, with CP252 and in the experiment with CP256 was “inactive” throughout. For the same compound, the Potency entry in the experiment on CP260, in the experiment on CP262, in the experiment with CP265, in the experiment on CP266, in the experiment with CP268 and with CP269 was “inactive” each time. In addition, the Potency entry in the experiment on CP286 and in the experiment with CP291 was “inactive” each time.
Regarding `CC(=O)Oc1cccc(C(=O)O)c1OC(C)=O`, the Potency entry in the experiment with CP194, in the experiment with CP201, in the experiment on CP203, in the experiment on CP211, in the experiment with CP215 and in the experiment on CP217 was “inactive” in each case. Besides, the Potency entry in the experiment on CP237, in the experiment with CP238, in the experiment on CP247, with CP250, in the experiment with CP252 and in the experiment on CP256 was “inactive” throughout. In addition, the Potency entry in the experiment with CP260, with CP262, with CP265, in the experiment with CP266, with CP268 and in the experiment on CP269 was “inactive” each time. For the same compound, the Potency entry in the experiment on CP286 and in the experiment on CP291 was “inactive” in each case.
In the case of `C[C@H]1O[C@@H](O[C@H]2[C@@H](O)C[C@H](O[C@H]3[C@@H](O)C[C@H](O[C@H]4CC[C@@]5(C)[C@H](CC[C@@H]6[C@@H]5C[C@@H](O)[C@]5(C)[C@@H](C7=CC(=O)OC7)CC[C@]65O)C4)O[C@@H]3C)O[C@@H]2C)C[C@H](O)[C@@H]1O`, the Potency result in the experiment with CP194, with CP201, in the experiment on CP203, in the experiment with CP211, in the experiment on CP215 and in the experiment with CP217 was “inactive” in each case. In addition, the Potency result in the experiment with CP237, with CP238, in the experiment on CP247, in the experiment with CP250, in the experiment with CP252 and in the experiment on CP256 was “inactive” each time. The Potency result in the experiment with CP260, in the experiment with CP262, in the experiment on CP265, with CP266, in the experiment with CP268 and in the experiment with CP269 was “inactive” throughout. Besides, the Potency result in the experiment on CP286 and in the experiment on CP291 was “inactive” throughout.
Consider `CC(=O)N[C@@H]1C(O[C@H]2O[C@H](C(=O)O)C(O)[C@H](O)[C@H]2O)[C@H](O)[C@@H](CO)O[C@H]1O[C@@H]1C(C(=O)O)O[C@@H](O[C@H]2[C@H](O)[C@@H](CO)OC(O)[C@@H]2NC(C)=O)[C@H](O)[C@H]1O` (stereo not given in full), for which the Potency entry with CP194, in the experiment with CP201, in the experiment on CP203, in the experiment with CP211, with CP215 and with CP217 was “inactive” each time. Besides, the Potency entry in the experiment with CP237, in the experiment with CP238, in the experiment with CP247, in the experiment on CP250, in the experiment on CP252 and in the experiment on CP256 was “inactive” throughout. For the same compound, the Potency entry with CP260, with CP262, in the experiment on CP265, in the experiment on CP266, in the experiment with CP268 and in the experiment on CP269 was “inactive” in each case. Moreover, the Potency result with CP286 and in the experiment with CP291 was “inactive” throughout.
`NCC(O)CC(=O)O` (stereo not given): the Potency result with CP194, in the experiment with CP201, in the experiment on CP203, with CP211, with CP215 and in the experiment on CP217 was “inactive” in each case. The Potency result in the experiment on CP237, with CP238, with CP247, in the experiment with CP250, in the experiment on CP252 and in the experiment with CP256 was “inactive” throughout. Moreover, the Potency entry in the experiment on CP260, with CP262, with CP265, in the experiment on CP266, in the experiment on CP268 and with CP269 was “inactive” each time. In addition, the Potency result in the experiment on CP286 and in the experiment on CP291 was “inactive” each time.
Take `COC1=C(OC)C(=O)C(C/C=C(\C)CC/C=C(\C)CC/C=C(\C)CC/C=C(\C)CC/C=C(\C)CC/C=C(\C)CC/C=C(\C)CC/C=C(\C)CC/C=C(\C)CCC=C(C)C)=C(C)C1=O`: the Potency entry in the experiment with CP194, in the experiment on CP201, with CP203, in the experiment on CP211, with CP215 and in the experiment on CP217 was “inactive” throughout. In addition, the Potency result in the experiment with CP237, in the experiment on CP238, with CP247, with CP250, in the experiment with CP252 and in the experiment on CP256 was “inactive” throughout. The Potency result with CP260, with CP262, in the experiment on CP265, in the experiment with CP266, in the experiment on CP268 and in the experiment with CP269 was “inactive” in each case. In addition, the Potency result in the experiment on CP286 and in the experiment on CP291 was “inactive” throughout.
